Experimental data taken from PubChem BioAssay AID1159580 (chemical genetic matrix, 2015).
The whole screen tested about 5,500 compounds, of which about 2,000 (36%) were called active. Not shown: some 18% with an inconclusive outcome. Rule as the data show it: active = normalized growth mostly below about 0.91 (no sharp cut-off); inconclusive = no clear call, values can overlap the other calls; inactive = mostly above about 0.92. The list shows a part of the results.

Test: chemical genetic growth profiling, strain panel (AID 1159580);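 also: tested at 20 µM; growth read once vehicle control cultures reached saturation at 30 °C; 1 = growth at the plate median or of vehicle wells; lower values mean less growth of the strain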
Conditions: S. cerevisiae deletion strains, growth OD

Measured: normalized growth

CCOP(=S)(OCC)Oc1nc(Cl)c(Cl)cc1Cl
inactive: locus YAL013W, strain DEP1, active compounds read low 1.01 | locus YAL021C, strain ccr4, active compounds read low 0.974 | locus YAL026C, strain drs2, active compounds read low 0.941 | locus YAL030W, strain snc1, active compounds read low 0.951 | locus YBL061C, strain skt5, active compounds read low 0.964 | locus YBR021W, strain FUR4, active compounds read low 1.01 | locus YBR023C, strain chs3, active compounds read low 0.963 | locus YBR171W, strain sec66, active compounds read low 0.95 | locus YBR229C, strain ROT2, active compounds read low 0.997 | locus YBR231C, strain swc5, active compounds read low 0.963 | locus YBR279W, strain paf1, active compounds read low 0.98 | locus YCL011C, strain gbp2, active compounds read low 0.938 | locus YCL016C, strain dcc1, active compounds read low 0.981 | locus YCL029C, strain bik1, active compounds read low 0.99 | locus YCL069W, strain vba3, active compounds read low 0.972 | locus YCR088W, strain abp1, active compounds read low 0.951 | locus YDL005C, strain med2, active compounds read low 0.968 | locus YDL035C, strain GPR1, active compounds read low 1.03 | locus YDL040C, strain nat1, active compounds read low 0.955 | locus YDL074C, strain BRE1, active compounds read low 0.985 | locus YDL101C, strain DUN1, active compounds read low 1.01 | locus YDL134C, strain PPH21, active compounds read low 0.988 | locus YDL185W, strain tfp1, active compounds read low 0.994 | locus YDL192W, strain arf1, active compounds read low 0.989 | locus YDR001C, strain nth1, active compounds read low 0.948 | locus YDR069C, strain doa4, active compounds read low 0.949 | locus YDR101C, strain arx1, active compounds read low 0.981 | locus YDR150W, strain NUM1, active compounds read low 1.01 | locus YDR159W, strain sac3, active compounds read low 0.952 | locus YDR162C, strain NBP2, active compounds read low 1.01 | locus YDR195W, strain ref2 1.03 | locus YDR297W, strain sur2, active compounds read low 0.957 | locus YDR318W, strain mcm21, active compounds read low 0.981 | locus YDR334W, strain swr1, active compounds read low 0.947 | locus YDR335W, strain msn5, active compounds read low 0.973 | locus YDR388W, active compounds read low 0.986 | locus YDR502C, strain sam2, active compounds read low 0.988 | locus YEL003W, strain gim4, active compounds read low 0.964 | locus YEL037C, strain rad23, active compounds read low 0.959 | locus YEL061C, strain CIN8 (second series), active compounds read low 0.957 | locus YEL061C, strain CIN8, active compounds read low 1 | locus YER015W, strain faa2, active compounds read low 0.964 | locus YER016W, strain bim1, active compounds read low 0.973 | locus YER110C, active compounds read low 0.993 | locus YER111C, strain swi4, active compounds read low 0.958 | locus YER155C, strain BEM2, active compounds read low 1 | locus YER167W, strain BCK2, active compounds read low 1.01 | locus YFR010W, strain ubp6, active compounds read low 0.961 | locus YGL078C, strain dbp3, active compounds read low 0.98 | locus YGL086W, strain mad1, active compounds read low 0.987 | locus YGL167C, strain pmr1, active compounds read low 0.947 | locus YGL173C, strain kem1, active compounds read low 0.977 | locus YGL227W, strain vid30, active compounds read low 0.935 | locus YGL240W, strain doc1, active compounds read low 0.949 | locus YGL248W, strain PDE1, active compounds read low 1.01 | locus YGL253W, strain hxk2, active compounds read low 0.948 | locus YGR078C, strain PAC10, active compounds read low 0.987 | locus YGR135W, strain pre9, active compounds read low 0.986 | locus YGR229C, strain SMI1, active compounds read low 0.98 | locus YGR252W, strain gcn5, active compounds read low 0.976 | locus YHR013C, strain ard1, active compounds read low 1.07 | locus YHR027C, strain rpn1, active compounds read low 0.966 | locus YHR030C, strain SLT2, active compounds read low 1.01 | locus YHR079C, strain IRE1 (second series), active compounds read low 0.991 | locus YHR094C, strain hxt1, active compounds read low 0.983 | locus YHR129C, strain ARP1, active compounds read low 0.995 | locus YHR200W, strain rpn10, active compounds read low 0.986 | locus YIL066C, strain RNR3, active compounds read low 0.991 | locus YIL073C, strain SPO22, active compounds read low 0.961 | locus YIL125W, strain kgd1, active compounds read low 0.981 | locus YIR030C, strain dcg1, active compounds read low 0.991 | locus YJL092W, strain hpr5, active compounds read low 0.959 | locus YJL095W, strain BCK1 (second series), active compounds read low 0.949 | locus YJL095W, strain BCK1, active compounds read low 0.973 | locus YJL115W, strain asf1, active compounds read low 0.971 | locus YJL129C, strain trk1, active compounds read low 0.921 | locus YJL134W, strain LCB3, active compounds read low 1.01 | locus YJL154C, strain vps35, active compounds read low 0.937 | locus YJL166W, strain qcr8, active compounds read low 0.961 | locus YJL168C, strain set2, active compounds read low 0.988 | locus YJL187C, strain SWE1 (second series), active compounds read low 0.996 | locus YJR043C, strain POL32, active compounds read low 1.02
active: locus YBR009C, strain hhf1, active compounds read low 0.873 | locus YDR137W, strain rgp1, active compounds read low 0.832 | locus YDR392W, strain spt3, active compounds read low 0.615 | locus YER155C, strain BEM2 (second series), active compounds read low 0.748 | locus YHR142W, strain chs7, active compounds read low 0.847 | locus YJL164C, strain tpk1, active compounds read low 0.914
